# Screens: PubChem BioAssay, National Center for Advancing Translational Sciences (NCATS)
# Methyltransferases = Primary Screen for Target Class Profiling of Small Molecule Inhibitors of Methyltransferases. purified enzyme, MTase-Glo SAH luminescence; stronger effect = lower value. calls only at 40 µM. hit rate 3.9% among 25,000. AID 1745853, 2022; call rule not given here
#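 Each enzyme was reacted with SAM and its substrate, with compounds tested once at 40 uM; SAH formed was read by MTase-Glo luminescence.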
# An asterisk follows results filed as active; i = inactive; + = active, no number; ! = a repeat was not active. Many of the other results were omitted from the sample, so hits are more common in it than they were. On the % scale 0 is the no-effect control and ±100 the full control effect.
SMILES,Methyltransferases
CN(C)c1ccc(/C=C2\C(=O)Nc3ccccc32)cc1,+
COc1ccc(CN2C(=O)c3ccc(-c4ccccc4)n3CC2(C)C(=O)NC2CCCCCC2)cc1 (stereo unspecified),i
Cc1ccc(CN2C(=O)c3cc4oc(C)cc4n3CC2(C)C(=O)NC2CCCCC2)cc1 (stereo unspecified),i
COc1cccc(CN2C(=O)c3nc4ccccc4n3CC2(C)C(=O)NC2CCCC2)c1OC (stereo unspecified),i
CCOc1ccc(CN2C(=O)c3cc4sccc4n3CC2(C)C(=O)NC2CCCC(C)C2C)cc1 (stereo unspecified),i
COc1ccccc1CNC(=O)C1(C)Cn2c(cc3ccccc32)C(=O)N1CCCc1ccccc1 (stereo unspecified),i
C=C1C(=O)OC2/C=C(\C)CC/C=C(\C(=O)O)CC/C=C(\C)CCC12 (stereo unspecified),i
CC(CNC(=O)CCCc1nnc2n3nc(-c4ccccc4)nc3c3ccccc3n12)c1ccccc1 (stereo unspecified),i
O=C(O)CCc1nccc2c1[nH]c1ccccc12,i
Cc1ccc(NC(=O)N2CCN(c3nc(N)nc4sc(-c5cccnc5)nc34)CC2)cc1,i
CC(C)OCCCn1c(=O)c2ccccc2n2c(CCC(=O)N3CCN(c4ccc(F)cc4)CC3)nnc12,i
CC(=O)Nc1c2n(c3ccc(F)cc13)CC(C)(C(=O)NC1CCCCC1)N(C1CCCC1)C2=O (stereo unspecified),i
CCCn1c(=O)c2ccc(C(=O)NCC(C)C)cc2n2c(=O)n(CC(=O)c3ccccc3)nc12,i
COCCNC(=O)CCc1nnc2n(CCc3ccccc3)c(=O)c3ccccc3n12,i
Cc1cc(S(=O)(=O)NCCN2CCOCC2)ccc1Cl,i
O=C(Cc1ccccc1)OC[C@H]1O[C@H](O[C@H]2O[C@H](CO)[C@@H](O)[C@H](O)[C@H]2O)[C@H](O)[C@@H](O)[C@@H]1O,i
O=C(COCC(=O)N1CCN(C(c2ccccc2)c2ccccc2)CC1)Nc1ccc(Cl)cc1C(=O)O,+
COc1ccccc1CNC(=O)CCc1nnc2n(Cc3ccccc3Cl)c(=O)c3ccccc3n12,i
CC1=CC(=O)C2C(C)(C)CCCC2(C)C12CCC1(COC(=O)C1)O2 (stereo unspecified),+
COc1cc2ncnc(Nc3cc(Br)c(O)c(Br)c3)c2cc1OC,i
COc1c2c(c(C)c3c1C(=O)OC3)O[C@@]1(C)C[C@@H](O)[C@]34O[C@](OC)(CC[C@]3(C)[C@H]1C2)OC4(C)C,i
Cc1cc(NC(=O)c2cccc(NC(=O)/C=C/CN(C)C)c2)ccc1Nc1nccc(-c2cccnc2)n1,+
Cc1cccc(NC(=O)c2cc3n(n2)CC(C)(C(=O)NC2CCCCC2)N(C)C3=O)c1C (stereo unspecified),i
C[C@@H]1O[C@@H](O[C@H]2[C@H](O)[C@@H](O)[C@H](OC[C@H]3O[C@@H](OC(=O)[C@]45CCC(C)(C)C[C@H]4C4=CCC6[C@@]7(C)C[C@H](O)[C@H](O[C@@H]8O[C@H](CO)[C@@H](O)[C@H](O)[C@H]8O)[C@@](C)(C(=O)O)C7CC[C@@]6(C)[C@]4(C)CC5)[C@H](O[C@@H]4O[C@H](CO)[C@@H](O)[C@H](O)[C@H]4O)[C@@H](O)[C@@H]3O)O[C@@H]2CO)[C@H](O)[C@H](O)[C@H]1O (stereo partly specified),i
COc1ccccc1N1CCN(CCCCN2C(=O)c3ccccc3C2=O)CC1,i
SMILES,Methyltransferases
CCOC(=O)c1cc2n(n1)CC(C)(C(=O)NCc1ccc(C)cc1)N(CCc1ccc(SC)cc1)C2=O (stereo unspecified),i
CCCCN(C)CCCN1C(=O)c2cc3occc3n2CC1(C)C(=O)NC1CCCCCC1 (stereo unspecified),i
Cc1ccc(CNC(=O)c2ccc3c(=O)[nH]c4c(C(=O)NCC5CCCO5)sc(=S)n4c3c2)cc1 (stereo unspecified),i
CC1CCC(NC(=O)C2(C)Cn3c(ccc3-c3ccco3)C(=O)N2C2CCCC2)CC1 (stereo unspecified),i
COc1cc2nc(N3CCC(N4CCCCC4)CC3)nc(NC3CCCCCC3)c2cc1OC,+
COc1ccc(NC(=O)N2CCn3cccc3C2C)c(OC)c1 (stereo unspecified),i
Cc1cc(F)ccc1NS(=O)(=O)c1ccc2[nH]c(=O)[nH]c2c1,i
CCCCN1C(=O)c2cc(C(=O)NCc3ccc(Cl)cc3)nn2CC1(C)C(=O)NC1CCCC1 (stereo unspecified),i
O=C(c1ccncc1)N1CCC(Nc2cccnc2)C1 (stereo unspecified),i
COC(=O)CNC(=O)c1cn2cc(-c3cccc(C(F)(F)F)c3)sc2n1,i
CCN1CCN(Cc2ccc(-c3cc4c(NC(C)c5ccccc5)ncnc4[nH]3)cc2)CC1 (stereo unspecified),+
CCOc1ccc(C(=O)Cn2nc3n(CC(C)C)c(=O)c4ccc(C(=O)NC(C)CC)cc4n3c2=O)cc1 (stereo unspecified),i
CC1(C(=O)NCc2ccccc2)Cn2c(ccc2-c2ccco2)C(=O)N1c1ccc(Br)cc1 (stereo unspecified),i
CN(C)Cc1nnc(C2CC(NC(=O)Cc3c(F)cccc3Cl)C2)n1C (stereo unspecified),i
O=C1c2ccccc2C(=O)c2c1cccc2S(=O)(=O)Nc1ccc(Cl)cc1,+
CCCN1CCN(CCCN2C(=O)c3cc4occc4n3CC2(C)C(=O)NC2CCCCCC2)CC1 (stereo unspecified),i
CC(C)c1cc2c(c(O)c1O)[C@@]13CCCC(C)(C)C1[C@@H](O)[C@@H]2OC3=O (stereo partly specified),+
CC(=O)N1CC2(CCCN2Cc2cccc(C(N)=O)c2)Cc2ccccc21 (stereo unspecified),i
CCC(C)NC(=O)c1ccc2c(=O)n(C(C)C)c3nn(CC(=O)NC(C)(C)C)c(=O)n3c2c1 (stereo unspecified),i
CC[n+]1c(/C=C/C=C2/N(C)c3ccccc3C2(C)C)sc2ccccc21,+
COc1ccc(CNC(=O)CNC(=O)C2(C)Cn3c(cc4ccccc43)C(=O)N2C)cc1 (stereo unspecified),i
Cc1ccc(NC(=O)c2cc3n(n2)CC(C)(C(=O)NC2CCCCC2)N(C)C3=O)c(C)c1 (stereo unspecified),i
O=C1CCCN1c1ccc(CN2CC(=O)N(Cc3ccccc3F)c3ccccc3S2(=O)=O)cc1,i
CC(C)c1nc2c(NC(=O)Nc3cccc(Cl)c3)cccn2n1,i
COc1ccc(CC(NC(C)=O)C(=O)O)cc1 (stereo unspecified),+
SMILES,Methyltransferases
COc1cc(Nc2c(C#N)cnc3cc(OCCCN4CCN(C)CC4)c(OC)cc23)c(Cl)cc1Cl,+
CC1(C)CC[C@]2(C(=O)O[C@@H]3O[C@H](CO)[C@@H](O)[C@H](O)[C@H]3O)CC[C@]3(C)C(=CCC4[C@@]5(C)C[C@@H](O)[C@H](O)C(CO)(CO)C5CC[C@]43C)C2[C@@H]1O (stereo partly specified),+
Cn1c(=O)c2ccc(C(=O)NC3CCCC3)cc2n2c(=O)n(CC(=O)Nc3ccccc3F)nc12,i
CCOC(=O)c1cc2n(n1)CC(C)(C(=O)NC1CCCCC1)N(c1ccc(CC)cc1)C2=O (stereo unspecified),i
CCS(=O)(=O)c1cccc(-c2cc(C(=O)NC3CCN(C)CC3)c(C)c3[nH]c4ncc(C)cc4c23)c1,+
COc1ccc(OC)c(CNC(=O)c2cc3n(n2)CC(C)(C(=O)NCCC(C)C)N(C)C3=O)c1 (stereo unspecified),i
Cc1cccc(NC(=O)Cn2c(=O)oc3cc(S(=O)(=O)N4CCCCC4)ccc32)c1C,i
CC(=O)Nc1c2n(c3ccc(F)cc13)CC(C)(C(=O)NC1CCCC1)N(c1ccc(F)cc1)C2=O (stereo unspecified),i
